# RE007 growth inh – less growth of the S. pombe RE007 Vpr strain | S. pombe RE007 Vpr strain, BacTiter-Glo ATP luminescence, 24 h | Potency, µM (doses to about 92.2 µM), most hits filed as inhibitors | 360,000 compounds, 0.21% hits; active means well fitted falling curve with a large enough effect; inconclusive means small, poorly fitted or top-dose-only effect; inactive means no such curve, though single readings can be large or run the other way; further: nearly all actives have a fitted effect of over 50% in size
#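 Fission yeast strain RE007, carrying one chromosomally integrated HIV-1 vpr copy, was seeded at OD 0.01 in PMG+AL medium with 23 nL pinned compound. After 24 h at 30 °C and 99% humidity, viability was read by BacTiter-Glo luminescence.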
# Shiga toxin inh – Shiga toxin inhibition; 290,000 compounds, 9.2% hits; inhibition, % at 38.7 µM; AID 2315; Vero cells, Shiga toxin protein synthesis inhibition reporter; in the data active means inhibition mostly above about 28%, no sharp cut-off; inactive means mostly below about 43%
# CHX counter – counter-screen hit for Shiga toxin inhibitors, cycloheximide; cell reporter, cycloheximide protein synthesis inhibition counterscreen; max response, %; 300,000 compounds, 12% hits; AID 2314; in the data active means max response mostly above about 13%, no sharp cut-off; inactive means mostly below about 14%; further: read at 38.3 µM for the half of the compounds with a filed dose
# LmPK inh – blocks Leishmania mexicana pyruvate kinase activity | Potency, µM (titrated, usually from 57.5 µM), actives largely listed as inhibitors | Q27686 | 290,000 compounds, 0.37% hits | AID 1721 | purified LmPK, Kinase-Glo ATP luminescence, 1 h
# Target sequence (Q27686 whole entry, looked up): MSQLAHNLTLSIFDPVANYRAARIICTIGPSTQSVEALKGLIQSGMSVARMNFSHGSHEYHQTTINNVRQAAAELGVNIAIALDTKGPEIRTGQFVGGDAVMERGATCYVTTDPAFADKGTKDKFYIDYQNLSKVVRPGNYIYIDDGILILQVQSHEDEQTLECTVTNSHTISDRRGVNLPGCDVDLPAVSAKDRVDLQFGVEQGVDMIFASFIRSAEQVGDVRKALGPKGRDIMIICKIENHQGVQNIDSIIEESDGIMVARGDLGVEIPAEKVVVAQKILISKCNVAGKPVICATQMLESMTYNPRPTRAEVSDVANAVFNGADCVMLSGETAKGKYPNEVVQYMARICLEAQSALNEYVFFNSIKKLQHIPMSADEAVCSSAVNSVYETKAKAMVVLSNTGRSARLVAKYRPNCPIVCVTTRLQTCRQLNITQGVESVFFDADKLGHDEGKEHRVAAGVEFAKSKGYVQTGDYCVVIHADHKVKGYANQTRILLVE
#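 Screened at intermediate enzyme activity to detect both inhibitors and activators: LmPK at 0.1 nM, with a 0.5 nM enzyme column as activation reference. PEP 0.5 mM, ADP 0.1 mM; ATP detected by luminescence after 1 h.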
# TbPYK inhibitor – T. brucei pyruvate kinase inhibition. Q57TT1. TbPYK enzyme, Kinase-Glo Plus ATP luminescence, 45 min. AID 624173. Potency, µM (titrated, usually from 76.8 µM), actives largely listed as inhibitors. 410,000 compounds, 0.12% hits; further: nearly all actives have a fitted effect of over 50% in size
#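 In this concentration-response screen, enzyme-free wells defined baseline while DMSO plates tracked drift. Each reaction combined TbPYK, substrate, compound and 130 uM ADP for 45 min at room temperature. Kinase-Glo Plus luminescence gave the signal.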
# FBPA Giardia inh – blocks Giardia fructose-bisphosphate aldolase activity | A8B2U2 | purified Giardia FBPA | Potency, µM (highest dose often 59.6 µM), hits mostly inhibitors | 290,000 compounds, 0.71% hits | AID 2451; further: nearly all actives have a fitted effect of over 55% in size
#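 40 nM FBPA preincubated 10 min at RT with compound (up to 57.5 uM final), then substrate plus GAPDH/TPI/NAD/arsenate coupling and diaphorase/resazurin added. Fluorescence read after 20 min at RT, 525/598 nm.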
# A number is an active result; – = inactive; ? = inconclusive; · = no result given; + = active, no number; [ ] = dose if it differs, or a comment. The full list was thinned out, with hits kept by preference. Unless noted, the call rests on the fitted dose curve; in most records, active means well fitted curve in the direction sought with a large enough effect; inconclusive means small, poorly fitted or top-dose-only effect, or another doubt; inactive means no such curve, though single readings can be large; an effect the other way counts as inactive or inconclusive.
SMILES,RE007 growth inh,Shiga toxin inh,CHX counter,LmPK inh,TbPYK inhibitor,FBPA Giardia inh
C/C(N)=C(/C#N)C(=O)COC(=O)c1ccc(OCC2CCCO2)cc1 (centres undefined),–,50,22,–,–,–
Cc1ccc(S(=O)(=O)Nc2c(Cl)c(Cl)c(O)c3ccccc23)cc1,·,47,34,6.3µM,·,–
Cc1cnc(NC(=O)C2CCC(C(C)(C)C)CC2)s1 (centres undefined),–,–,20,–,–,–
COc1ccc(C(=O)/C(=C/c2cccs2)c2nc3ccccc3o2)cc1,–,93,43,–,–,–
Cc1ccccc1C(=O)Nc1ccc(C(=O)OCc2cc(=O)n3nc(C(C)C)sc3n2)cc1,·,·,·,·,–,·
CN(Cc1ccccc1)C(=O)CSc1nc2ccsc2c(=O)n1-c1ccc(F)cc1,·,·,·,·,–,·
COc1ccc(S(=O)(=O)Nc2cc3c(cc2NCc2ccccc2)n(C)c(=O)n3C)cc1OC,·,·,·,·,–,·
Brc1ccccc1/C=N/Nc1ccc2ccccc2n1,?,65,44,–,–,–
Cc1cc(Nc2ccccc2)nn1C(=O)c1ccc([N+](=O)[O-])cc1,–,–,–,–,–,–
O=C1c2ccccc2C(=O)N1CCCCN(C(=O)c1cc2ccccc2oc1=O)c1ccc(F)cc1F,–,73.7,59.6,–,–,–
Cc1[nH]c2ccccc2c1C(=O)CSc1nc2ncc(Cl)cc2[nH]1,–,–,–,–,–,–
CCS(=O)(=O)N1Cc2ccccc2CC1C(=O)Nc1nc2ccccc2s1 (centres undefined),–,+,42.6,–,–,–
CCCCNC(=S)NNC(=O)c1ccoc1C,–,–,19,–,–,–
Cc1nnc(SCC(=O)Nc2cccc(S(=O)(=O)N(C)c3ccccc3)c2)s1,–,–,38.4,–,–,–
O=C(/C=C/c1cc2ccccc2o1)c1ccccc1O,–,78,41,–,–,–
COCC(=O)n1nc(-c2ccccc2)nc1NCc1ccc(N(C)C)cc1,–,65,38,–,–,–
CNC(=O)c1cccn(Cc2cc(C(F)(F)F)cc(C(F)(F)F)c2)c1=O,–,–,–,–,–,–
COc1ccccc1C(=O)CC(=O)c1ccccc1,?,85,68,–,–,–
COc1ccc(C(=O)N2c3ccc(C)cc3C(C)(c3ccccc3)CC2(C)C)cc1 (centres undefined),·,·,·,·,–,·
c1ccc(-c2noc(-c3ccco3)n2)nc1,–,36,29,16µM,–,–
O=C(c1ccc2c(c1)C(=O)N(CCCO)C2=O)c1ccc2c(c1)C(=O)N(CCCO)C2=O,–,–,–,–,–,–
O=C(O)Cc1sc(Nc2cccc3ccccc23)nc1-c1ccc(F)cc1,–,–,–,–,–,–
COC(=O)[C@H](COC(C)(C)C)NC(=O)O[C@@H]1C(=O)c2cc(OC)ccc2O[C@H]1c1cccc(OC)c1,·,·,·,·,·,–
O=C(Cn1c(=O)oc2cc(S(=O)(=O)N3CCCCCC3)ccc21)Nc1ccc(F)cc1F,·,·,·,·,–,·
O=C(NCc1ccc(Cl)cc1)c1ccc(Cl)cc1[N+](=O)[O-],–,–,–,–,–,–
SMILES,RE007 growth inh,Shiga toxin inh,CHX counter,LmPK inh,TbPYK inhibitor,FBPA Giardia inh
Cc1c(C(=O)OC2CCCCC2)[nH]c2c1C(=O)CC(c1ccc(C(C)(C)C)cc1)C2 (centres undefined),·,·,·,·,–,·
COc1ccc(-c2nc3cc(C(C)C)ccc3o2)cc1NC(=O)c1ccc(C)c(Cl)c1,·,·,·,·,–,·
COc1ccccc1C(=O)NC(=O)COc1ccc(Cl)cc1Cl,–,·,·,·,–,·
Cc1cc(C(=O)COc2ccccc2C(N)=O)c(C)n1CC1CCCO1 (centres undefined),–,–,25.7,–,–,–
Cc1ccnc(NC(=O)c2ccc3c(c2)C(=O)N(CC2CCCO2)C3=O)c1 (centres undefined),–,62,24,–,–,–
CC(C)C(=O)Nc1ccc(NC(=O)c2ccccc2Cl)nc1,–,71,38,–,–,–
c1ccc(OCCOc2ncnc3ccccc23)cc1,–,92.9,36.7,–,–,–
O=C(CCCn1c(=S)[nH]c2ccsc2c1=O)Nc1ccc2c(c1)OCCO2,–,98.4,39.0,–,?,–
Fc1ccccc1CSc1nnnn1-c1ccc2c(c1)OCO2,–,–,16,–,–,–
CC(C)(C)c1cnnn1-c1ccc(NC(=O)c2ccc3c(c2)OCO3)cc1,–,28,13,–,–,–
COc1cccc2cc(-c3csc(CCn4nc(C)cc4C)n3)c(=O)oc12,–,–,–,–,–,–
COc1ccc(C)cc1NC(=O)Cn1c(=O)n(Cc2nc(C)no2)c(=O)c2ccccc21,·,·,·,·,–,·
Cc1nn(CC(=O)c2cccc(Cl)c2)c(C)c1[N+](=O)[O-],–,–,24,–,–,–
CCOc1ccc(C(=O)Nc2nc(C)c(C(=O)OC)s2)cc1,–,51.3,34.9,–,–,–
CCCN(CC(=O)Nc1ccccc1C)C(=O)c1ccc2ccccc2n1,–,·,·,·,–,·
O=C(O)CCC(=O)NNC(=O)c1cccs1,–,–,18,–,–,–
O=C1COc2cc(S(=O)(=O)NCc3ccco3)c(Cl)cc2N1,·,·,·,·,–,·
S=C(Nc1ccc(Oc2ccccc2)cc1)N1CCOCC1,–,–,12,–,–,–
COc1cccc(C(=O)Cn2c(=N)n(C)c3ccccc32)c1,–,–,31,–,–,–
Cc1ccc2cc(CCNC(=O)c3cccs3)c(=O)[nH]c2c1,–,–,25,–,–,–
NC(=O)N/N=C/c1ccccc1OC(=O)c1cc2ccccc2oc1=O,–,77,26,–,–,–
CCN(CC)S(=O)(=O)c1ccc2c(c1)N(CC(=O)Nc1c(C)cc(C)cc1C)C(=O)CS2,·,·,·,·,–,·
COc1cccc(-c2nc(-c3ccccc3)nc(N3CCN(C)CC3)c2C#N)c1,–,–,–,–,–,–
c1ccc2c(-c3cn4ccccc4n3)c[nH]c2c1,·,142,43,–,·,–
O=C(Nc1ccc(Br)cc1)c1csc(-c2ccncc2)n1,–,–,–,–,–,–
SMILES,RE007 growth inh,Shiga toxin inh,CHX counter,LmPK inh,TbPYK inhibitor,FBPA Giardia inh
COC(=O)CN1C(=O)[C@@H]2[C@H](C1=O)[C@@H]1CC(C(=O)OC)=C[C@@H](C(=O)OC)C3C1=C(C(=O)[C@]3(C)NC(=O)c1ccccc1)[C@@H]2C (some centres undefined),·,–,–,·,·,–
CN(Cc1cccs1)C(=O)c1ccc(S(=O)(=O)NCc2ccco2)cc1,–,–,26.9,–,–,–
Cc1cc(N2CCN(c3cccc(C)c3C)CC2)n2cnnc2n1,·,·,·,·,–,·
O=C(NC(=S)NC(=O)c1ccccc1F)c1ccccc1F,–,73.3,40.1,–,–,?
CN1C(=O)C(Cc2ccc(OCc3ccccc3)cc2)C(=O)N(C)C1=O,–,67.1,37.7,–,–,–
Nc1c(NC/C=C\COc2cc(CN3CCCCC3)ccn2)c(=O)c1=O,·,·,·,·,–,·
Cc1c(NC(=O)c2cccc3c(Cl)cccc23)cccc1-c1nc2ccccc2o1,·,·,·,·,–,·
Cc1c(Cl)c(C(=O)NNC(=S)Nc2ccccc2)nn1C,–,64.4,31.2,–,–,–
C/C(=N\NC(N)=S)c1ccc(Cl)s1,–,–,–,–,–,–
COc1ccc(Cl)cc1NC(=O)Cn1c(=O)n(Cc2ccco2)c(=O)c2ccc(C(=O)NC3CCCC3)cc21,·,·,·,·,–,·
